# The campaign covered roughly 69,000 compounds. About 1,000 (1.4%) showed an effect of 50% or more. Only a selection was taken, and strong results are over-represented in it overall.
# Test system: Leishmania donovani
# Assay: Leishmania intramacrophage assay
# Format: functional, organism-based
# Design: scale not given: in the data most compounds retested in dose-response had high values
smiles,measurement,setting,value
CC(C)CN1CCC2(C=C(C(=O)N(C)C)c3ccccc32)CC1.O=C(O)C(F)(F)F,Percent Effect,"30.3 µM, […]",41.74%
CC(C)Cc1cc(CNc2nc(-c3cccnc3)nc3c2CNC3)no1,Percent Effect,"30.3 µM, […]",9.598%
O=C(c1cccnc1)N1CCN(CC2CC2)c2ncccc2C1,Percent Effect,"30.3 µM, […]",14.27%
O=C(c1ccoc1)N1CC[C@@H]2O[C@@H](COCc3ccccn3)CC[C@@H]21,Percent Effect,"30.3 µM, […]",-30.2%
O=C(N1CCOCC1)N1CC[C@H]2[C@@H]1CCC(=O)N2c1ccccc1,Percent Effect,"30.3 µM, […]",31.55%
O=C(O)C(F)(F)F.O=C(c1ccno1)N1CCO[C@@H]2CC(COCc3ccccn3)C[C@H]21 (some centres not stated),Percent Effect,"30.3 µM, […]",6.888%
CCOC(=O)CNC(=O)c1cc2n(n1)CCCO2,Percent Effect,"30.3 µM, […]",10.49%
CN(CCn1cncc1-c1cnc(N2CCOCC2)nc1)C1CCCC1,Percent Effect,"30.3 µM, […]",22.37%
Cc1cc(OCCC(=O)NCc2ccc(F)cc2)nnc1C,Percent Effect,"30.3 µM, […]",-17.71%
CN(C)CCOCC1CN(Cc2ccsc2)Cc2ccnn2C1.O=C(O)C(F)(F)F.O=C(O)C(F)(F)F.O=C(O)C(F)(F)F (configuration not stated),Percent Effect,"30 µM, 30.03 µM",9.716%
CCOC(=O)c1ccc(NC(=O)c2cc3c([nH]c2=O)CCCC3)cc1,Percent Effect,"30.3 µM, […]",34.55%
CNS(=O)(=O)c1ccc(CNC(=O)N(CC(C)C)C(C)C)cc1,Percent Effect,"30.3 µM, […]",-6.25%
CC(C)C(C(N)=O)c1cccc(Cl)c1 (configuration not stated),Percent Effect,"30.3 µM, […]",23.22%
CN(Cc1cccc(OC(F)(F)F)c1)Cc1cnn(C)c1,Percent Effect,"30.3 µM, […]",10.05%
O=C(O)C(F)(F)F.O=C(c1cscn1)N1CCCC2(CCN2Cc2cccc(F)c2)C1 (configuration not stated),Percent Effect,"30.3 µM, […]",40.36%
CC(CNc1cncc(-n2cccn2)n1)N(C)c1ccccc1 (configuration not stated),Percent Effect,"30 µM, 30.03 µM",31.44%
CCC(CNC(=O)NCc1cc[nH]n1)N1CCCC1 (configuration not stated),Percent Effect,"30.3 µM, […]",10.3%
O=C1CC(c2cccnc2)c2c(c(C(=O)O)cn2-c2ccc(Cl)cc2)N1 (configuration not stated),Percent Effect,"30.3 µM, […]",19.15%
Cc1cnc(CN2CCN(c3nc(C)cs3)C(C)C2)cn1 (configuration not stated),Percent Effect,"30.3 µM, […]",-40.38%
Cc1cc(C)n(CC(C)Nc2ncnc3c2CCNC3)n1 (configuration not stated),Percent Effect,"30.3 µM, […]",-4.806%
O=C(O)C(F)(F)F.O=C(c1ccccc1)N1CCCC2(CCN2Cc2cccc(F)c2)C1 (configuration not stated),Percent Effect,"30.3 µM, […]",54.88%
CC(=O)Nc1ccc(C(=O)N(C)Cc2cccc(F)c2)s1,Percent Effect,"30.3 µM, […]",-28.94%
CSCC(C)(O)CNS(=O)(=O)c1cccc(Cl)c1 (configuration not stated),Percent Effect,"30.3 µM, […]",18.54%
Cc1nc2c(c(NCCc3nc4c(s3)CCCC4)n1)CCNCC2,Percent Effect,"30.3 µM, […]",49.04%
O=C(c1ccc2c(c1)OCO2)N1CCC[C@]2(C[C@H](OCC3CC3)CO2)C1,Percent Effect,"30 µM, 30.03 µM",23.48%
CC(=O)N1CCC2(CC1)CC(C(C)C)=NO2,Percent Effect,"30.3 µM, […]",-2.802%
O=C(CCOCc1ccccc1)NS(=O)(=O)N1CCOc2ccccc21,Percent Effect,"30.3 µM, […]",54.49%
COc1ccc(-c2cc(CNc3ncnc4c3CCNCC4)no2)cc1,Percent Effect,"30.3 µM, […]",66.16%
Cc1ccccc1CC1(C(=O)O)CCCN(c2ncnc3[nH]ccc23)C1 (configuration not stated),Percent Effect,"30.3 µM, […]",-3.526%
Cc1csc2c(N3CCC(NCCCC4CCOC4)CC3)ncnc12 (configuration not stated),Percent Effect,"30.3 µM, […]",10.77%
Cn1cc(CN2CCC(F)(F)C3(CCN(c4cccnc4)C3)C2)cn1.O=C(O)C(F)(F)F.O=C(O)C(F)(F)F (configuration not stated),Percent Effect,"30.3 µM, […]",0.6501%
CC(C)CSCCN1CCCN(S(C)(=O)=O)CC1,Percent Effect,"30.3 µM, […]",6.004%
Cc1nn(C)cc1-c1cc(C(F)(F)F)nc(NC2CCN(C)CC2)n1,Percent Effect,"30.3 µM, […]",7.809%
Cc1noc2ncc(S(=O)(=O)Nc3cc(CC(C)(C)C)[nH]n3)cc12,Percent Effect,"30.3 µM, […]",32.33%
O=S(=O)(c1ccccc1)N1CCC2(CCCN2Cc2cccc(F)c2)C1 (configuration not stated),Percent Effect,"30.3 µM, […]",61.17%
CSc1cccc(NC(=O)CCC(=O)Nc2nccs2)c1,Percent Effect,"30.3 µM, […]",36.02%
Cc1ncccc1Oc1cncc(C2CCCN2Cc2cncn2C)n1 (configuration not stated),Percent Effect,"30.3 µM, […]",19.44%
O=C(O)C(F)(F)F.O=C([C@H]1CN(CCc2ccccc2)C[C@H]2OCC[C@@H]12)N1CCCO1,Percent Effect,"30 µM, 30.03 µM",22.49%
Cn1ccnc1SCCNC1CCN(c2nc3ccccc3s2)CC1,Percent Effect,"30.3 µM, […]",43.39%
Cc1noc([C@@]23CCO[C@@H]2CCN(S(=O)(=O)c2cccnc2)C3)n1,Percent Effect,"30.3 µM, […]",57.7%
Cc1oncc1C(=O)N1CCC2(CCN(Cc3ccccn3)C2=O)C1 (configuration not stated),Percent Effect,"30 µM, 30.03 µM",-19.39%
O=C(Cn1ccc2cc(Br)ccc21)NC[C@@H]1CCCN2CCCC[C@H]12,Percent Effect,"30.3 µM, […]",50.79%
Cc1cc2nc(C(C)C)cc(N3CCC(Oc4ncccn4)CC3)n2n1,Percent Effect,"30.3 µM, […]",83.06%
COCCC1(CNC(=O)NCC2CN(C)CCN2C)CCC1 (configuration not stated),Percent Effect,"30.3 µM, […]",8.791%
Cn1cc(CN2CCC[C@]3(C[C@@H](Oc4ncccc4F)CO3)C2)cn1.O=C(O)C(F)(F)F.O=C(O)C(F)(F)F,Percent Effect,"30.3 µM, […]",62.31%
O=C(CCc1ccsc1)NC1CCN(c2cccc(F)c2)CC1,Percent Effect,"30.3 µM, […]",-29.46%
OCc1c(Cl)ncn1-c1ccccc1,Percent Effect,"30.3 µM, […]",61.75%
